Assay in all cases: NCI-60 one-dose screen, 48 h (100 = growth as untreated, 0 = no growth, -100 = all killed)
Settings in all cases: 10 µM unless noted

Test [1] deals with T-47D breast.
The test system of test [2] is BT-549 breast.
The subject of test [3] is SW-620 colon.
Test [4] relates to MCF7 breast.
Test [5] deals with HCT-116 colon.
In test [6] the test system is HCC-2998 colon.
The subject of test [7] is KM12 colon.
In test [8] the test system is MDA-MB-435 melanoma.

“And” between values parts separate entries of the source, which are not always exact repeats. Equal values may be shown once. This is part of a sample that, as a whole, favours compounds with a hit. Of some 83,000 tested, about 20% had one in any assay.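 Testing used 96-well plates and a 48-hour single-concentration exposure. Example: -40 means 40% of the starting cells died.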 The source made the active and inactive calls. Rule for the calls: active = growth percent below 10; inactive = the rest.

Take `ON=C(C1CCCCC1)C1CCCCC1`: the growth in test [1] was 87.3% (inactive); in test [2], 108% (inactive); in test [3], 102% (inactive); in test [4] it was 93.3% (inactive); in test [5] it was 100% (inactive); in test [6] it was 109% (inactive). Further, the growth in test [7] was 95.5% (inactive).
As to `O=c1[nH]c(=O)n(C2OC(CO)C(O)C2O)cc1I` (stereo not given), the growth was 105% (inactive) and 100% (inactive) in test [1]; 143% (inactive) and 108% (inactive) in test [2]; 101% (inactive) in test [3]; 89% (inactive) and 107% (inactive) in test [4]; 109% (inactive) and 95.8% (inactive) in test [5]; 109% (inactive) and 95.8% (inactive) in test [6]. In addition, the growth in test [7] is 109% (inactive) and 100% (inactive).
As to `O=S(=O)(O)c1ccc2cc(O)ccc2c1`, the growth is 102% (inactive) in test [1]; 105% (inactive) in test [2]; 99.9% (inactive) in test [3]; 108% (inactive) in test [5]; 109% (inactive) in test [6]; 110% (inactive) in test [7].
Turning to `CCCC(=O)OCC(COC(=O)CCC)OC(=O)CCC`, the growth in test [1] was 85.3% (inactive); in test [2] it was 106% (inactive); in test [3], 95.6% (inactive); in test [4] it was 93.9% (inactive); in test [5] it was 98.8% (inactive); in test [6], 95.3% (inactive). Moreover, the growth in test [7] was 103% (inactive).
`CC(=O)Oc1ccc(C2(c3ccc(OC(C)=O)cc3)C(=O)Nc3ccccc32)cc1`: the growth is -26.3% (active) and -22.5% (active) in test [1]; -33.3% (active) and -8.43% (active) in test [2]; 98.2% (inactive) and 104% (inactive) in test [3]; 9.09% (active) and 15.1% (inactive) in test [4]; 84.9% (inactive) and 84.5% (inactive) in test [5]; -3.15% (active) and 44.8% (inactive) in test [6]. The growth in test [7] was 71.3% (inactive) and 61.9% (inactive).
For `OCCCc1ccccc1`, the growth in test [1] is 112% (inactive); in test [2], 101% (inactive); in test [3], 107% (inactive); in test [4], 101% (inactive); in test [5], 99.5% (inactive); in test [7], 109% (inactive).
With `CCN(CC)CCNC(=O)c1ccc(NCN2C(=O)NC(c3ccccc3)(c3ccccc3)C2=O)cc1`, the growth in test [1] is 117% (inactive) and 95.2% (inactive); in test [2], 107% (inactive) and 120% (inactive); in test [3], 105% (inactive) and 106% (inactive); in test [5] it was 104% (inactive) and 95.1% (inactive); in test [6] it was 102% (inactive) and 125% (inactive); in test [7] it was 106% (inactive) and 101% (inactive).
Turning to `O=C(O)c1c2c(nc3ccccc13)Cc1ccccc1-2`, the growth in test [1] was 97.3% (inactive) and 98.5% (inactive); in test [2], 103% (inactive) and 88.1% (inactive); in test [3], 99.3% (inactive) and 90.1% (inactive); in test [4] it was 97.3% (inactive) and 92% (inactive); in test [5], 95.6% (inactive) and 104% (inactive); in test [7], 97.8% (inactive) and 98.9% (inactive).
As to `O=C(O)C#Cc1ccc(Cl)cc1`, the growth in test [1] was 90.7% (inactive); in test [2], 99.9% (inactive); in test [3] it was 96.8% (inactive); in test [4] it was 98.8% (inactive); in test [5], 102% (inactive); in test [6] it was 108% (inactive). Besides, the growth in test [7] is 104% (inactive).
In the case of `CCCC(=O)Oc1ccc2ccccc2c1`, the growth in test [1] is 92.2% (inactive); in test [8], 106% (inactive); in test [3] it was 92.1% (inactive); in test [4], 101% (inactive); in test [5], 101% (inactive); in test [6], 97.9% (inactive). The growth in test [7] was 113% (inactive).
Turning to `C=CCN1C(=O)c2ccccc2C1=O`, the growth in test [1] is 118% (inactive); in test [2], 96.8% (inactive); in test [3], 98.5% (inactive); in test [4], 98.6% (inactive); in test [5], 99.2% (inactive); in test [6], 104% (inactive). The growth in test [7] is 110% (inactive).
As for `CCOP(=O)(OCC)/C(C#N)=C/c1c(C)[nH]c2ccccc12`, the growth in test [1] is 85.1% (inactive); in test [2] it was 98.3% (inactive); in test [3], 98.2% (inactive); in test [4] it was 96.2% (inactive); in test [5], 101% (inactive); in test [7], 100% (inactive).
Regarding `COC(=O)c1nc(=S)[nH]c(C(=O)OC)c1C(=O)c1ccccc1`, the growth is 107% (inactive) in test [1]; 124% (inactive) in test [2]; 108% (inactive) in test [3]; 94.2% (inactive) in test [4]; 126% (inactive) in test [5]; 116% (inactive) in test [6]. In addition, the growth in test [7] was 114% (inactive).
As for `Nc1ccc(Cl)c(S(=O)(=O)O)c1`, the growth was 92.4% (inactive) in test [1]; 96% (inactive) in test [2]; 99.1% (inactive) in test [3]; 101% (inactive) in test [4]; 102% (inactive) in test [5]; 110% (inactive) in test [6]. Besides, the growth in test [7] is 103% (inactive).
In the case of `CCN(CC)Cc1cc2[nH]c3c4ccc(Cl)cc4ncc3c2cc1OC`, the growth was 99.2% (inactive) and 94.2% (inactive) in test [1]; 75.1% (inactive) and 82.2% (inactive) in test [2]; 4.64% (active) and 25.5% (inactive) in test [3]; 16.5% (inactive) and 64.2% (inactive) in test [4]; -3.8% (active) and 7.95% (active) in test [5]; 83.6% (inactive) and 101% (inactive) in test [6]. Further, the growth in test [7] was 2.32% (active) and 42.7% (inactive).

The values above are taken from PubChem BioAssay (NCI).
